Assay results from PubChem BioAssay AID504832 (National Center for Advancing Translational Sciences (NCATS), 2011).
Several values for one entry are separate records, joined by “and”; a condition that tells them apart may be missing. Identical values can stand only once. Screen size: about 310,000 compounds; about 18,000 (5.8%) were called active. Inconclusive results (about 22%) are left out. Calls follow the shape of the dose curve; as a rule, active = well fitted inhibition curve with a large enough effect; inconclusive = small, poorly fitted or top-dose-only effect, or another doubt; inactive = no such curve, though single readings can be large or run the other way. What follows is part of a selection rich in actives, with near analogues and random picks from the rest. Where a structure was tested more than once in an assay, its records may differ in their call.

assay: Primary qHTS for delayed death inhibitors of the malarial parasite plastid, 48 hour incubation; details: P. falciparum luciferase growth in erythrocytes; series mostly up to 28.7 µM; activity change, negative = inhibition: at the top concentration
Outline: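 Firefly luciferase activity from engineered P. falciparum reports growth; inhibitors lower the luminescent signal. Cultures contained 2% hematocrit erythrocytes at 0.1% final parasitemia.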
% is scaled to controls: 0 for no effect and ±100 for the full control effect; potency is read from the fitted curve at half-maximal effect.

Row | SMILES | Potency | activity change, negative = inhibition
1 | CCCS(=O)(=O)N1CCN=C1SCc1cccc(F)c1 | – | -6.09% (inactive)
2 | Cc1cc(Cl)c2oc(C(=O)N(C)C(C)c3ccccn3)c(C)c2c1 (stereo not given) | – | 8.93% (inactive)
3 | COC(=O)c1cc(NC(=O)c2nn(C)c(=O)c3ccccc23)cc(C(=O)OC)c1 | – | 23% (inactive)
4 | COc1cc(OC)c(C(=O)NC2CCCCCC2)cc1OC | – | 0.054% (inactive)
5 | CC1CCCC(NC(=O)c2cc(-c3ccncc3)nc3ccccc23)C1C (stereo not given) | – | -9.17% (inactive)
6 | CCn1c2ccccc2c2cc(NC(=O)COC(=O)c3cc(S(=O)(=O)N4CCCCC4)ccc3Cl)ccc21 | – | 32.1% (inactive)
7 | CC(NC(=O)c1cccc(S(=O)(=O)N2CCc3ccccc3C2)c1)c1ccco1 (stereo not given) | – | 9.95% (inactive)
8 | COc1ccc(N2CCN(C(=O)CN3C(=O)COc4ccccc43)CC2)cc1 | – | 2.97% (inactive)
9 | O=C(N/N=C/c1cccc(OCc2ccccc2)c1)c1ccc(Br)o1 | 9.28 µM (active) | –
10 | COc1ccc(C(=O)Nc2ccccc2C(=O)NCc2ccco2)cc1 | – | -8.26% (inactive)
11 | CCN(Cc1ccccc1)C(=O)Cc1ccc(OC)c(S(=O)(=O)N2CCOCC2)c1 | – | -15.6% (inactive)
12 | CC(C)(C)n1nnnc1C(c1ccc2ncccc2c1)N1CCSCC1 (stereo not given) | 9.28 µM (active) | –
13 | Cc1ccnc(N2C(=O)c3ccc([N+](=O)[O-])cc3C2=O)c1 | – | -3.81% (inactive)
14 | CC(=O)Nc1ccc(N2C(=O)CC(Sc3nccc(C)n3)C2=O)cc1 (stereo not given) | – | 120% (inactive)
15 | CCC(C)[C@H](NC(=O)N1c2ccccc2NC(=O)[C@@H]1C(C)C)C(=O)N[C@@H](Cc1ccccc1)C(=O)O (stereo not given in full) | – | 53% (inactive)
16 | CCCc1cc(=O)oc2c(C)c(OCC(=O)N3CCC(C(=O)O)CC3)ccc12 | – | 1.02% (inactive)
17 | CCc1ccccc1NC(=O)CCOc1ccccc1 | – | -6.71% (inactive)
18 | CC1CCN(C(=O)C2CCN(S(=O)(=O)N3CCC4(CC3)OCCO4)CC2)CC1 | – | -24.5% (inactive)
19 | CC1(C)Cc2c(cnn2-c2cccc(F)c2)C(NC(=O)c2cc[n+]([O-])cc2)C1 (stereo not given) | – | 5.83% (inactive)
20 | Fc1ccc(Cn2nnnc2C(c2cccs2)N2CCCCCC2)cc1 (stereo not given) | 13.1 µM (active) | –
21 | COc1ccc(OC(C)C(=O)NCCc2nc3ccccc3[nH]2)cc1 (stereo not given) | – | -4.17% (inactive)
22 | COc1ccccc1N1CC(C(=O)Nc2nnc(SCC(=O)NCC3CCCO3)s2)CC1=O (stereo not given) | – | -23.4% (inactive)
23 | OC(COc1ccc(Br)cc1)CN1CCCC1 (stereo not given) | – | -3.26% (inactive)
24 | NC(=O)C1CCCN(CC(=O)N2CCN(c3ccccc3)CC2)C1 (stereo not given) | – | 21.6% (inactive)
25 | Cc1cc(Nc2ccc(N3CCOCC3)cc2)c2cccc(C)c2n1 | 4.15 µM (active) | –

Row | SMILES | Potency | activity change, negative = inhibition
26 | COc1ccc(N(CC(=O)N2CCCCCC2)S(=O)(=O)c2ccccc2)cc1 | – | -24.9% (inactive)
27 | O=C(NNC(=O)c1ccco1)Nc1ccccc1 | – | 21.8% (inactive)
28 | CCOc1ccc(CN(C)C(=O)c2ccc(=O)[nH]c2)cc1 | – | -2.06% (inactive)
29 | CCOC(=O)Cc1csc(NC(=O)CSc2nc(C)cc(=O)[nH]2)n1 | – | 4.44% (inactive)
30 | COc1ccccc1CNC(=O)C1CCN(C(=O)[C@@H]2Cc3ccccc3CN2)CC1 | – | 18.3% (inactive)
31 | O=C(NCCN1CCCC(O)C1)c1cc(COc2c(F)cccc2F)on1 (stereo not given) | – | 15% (inactive)
32 | CCCNC(=O)Nc1ccccc1C(=O)Nc1ccc(OC)cc1 | – | 31.3% (inactive)
33 | COCCCC1CCN(C(=O)C2CCC(=O)N(C3CCCCCC3)C2)CC1 (stereo not given) | – | -6.84% (inactive)
34 | O=C(CCNC(=O)c1ccc(Br)cc1)Nc1cccc(S(=O)(=O)N2CCCCC2)c1 | – | 17.9% (inactive)
35 | O=C(CSc1nc(Nc2ccccc2)nc(N2CCOCC2)n1)Nc1cc(Cl)ccc1O | 1.17 µM (active) | –
36 | Cc1nnc(SCC(=O)N2c3ccccc3C(C)(c3ccc(Cl)cc3)CC2(C)C)s1 (stereo not given) | 10.4 µM (active) | –
37 | COc1ccc(C(=O)N2CCN(c3ccc(C(C)=O)cc3F)CC2)cc1S(=O)(=O)NC1CC1 | – | 17.8% (inactive)
38 | COc1ccc(N2C(=O)C(Cc3ccccc3)NC2=S)cc1 (stereo not given) | – | 16.6% (inactive)
39 | O=C1[C@H]2[C@@H](c3ccc(F)cc3)N3C(=O)N(c4ccc(C(F)(F)F)cc4)C(=O)[C@@]3(Cc3ccccc3)[C@H]2C(=O)N1C1CCCCC1 | 4.65 µM (active) | –
40 | CC(OC(=O)CNC(=O)c1ccc(Cl)c([N+](=O)[O-])c1)C(=O)NCc1ccco1 (stereo not given) | – | 2.5% (inactive)
41 | CCC(=O)Nc1cccc(NC(=O)CSc2nnnn2C2CCCC2)c1 | – | -28.4% (inactive)
42 | COCCN(C(=O)CSCc1ccc(C)cc1)c1c(N)n(CC(C)C)c(=O)[nH]c1=O | – | -24.5% (inactive)
43 | CCCCOc1ccc(N(CC(=O)NCC2CCCO2)C(=O)CCC(=O)Nc2cc(C)ccn2)cc1 (stereo not given) | 9.28 µM (active) | –
44 | Cc1ccc(C)c(S(=O)(=O)Nc2cc(C)on2)c1 | – | 10.4% (inactive)
45 | COc1cccc(CSc2nc3nc(C)cc(C)n3n2)c1 | – | 18.8% (inactive)
46 | Cc1cc(C)c2nc3nc(C)cc(C)c3c(N)c2c1 | 2.33 µM (active) | –
47 | Cc1ccccc1NC(=O)Cc1nc(COC(=O)c2ccc(C(F)(F)F)cc2)cs1 | – | 2.1% (inactive)
48 | COCCNc1cc(NCCOC)c([N+](=O)[O-])cc1[N+](=O)[O-] | – | 0.111% (inactive)
49 | Cc1cc([N+](=O)[O-])ccc1NC1CCCC1 | – | 1.67% (inactive)
50 | CCCCn1c(N)c(N(CC)C(=O)c2ccccc2C(F)(F)F)c(=O)[nH]c1=O | – | -1.06% (inactive)

Row | SMILES | Potency | activity change, negative = inhibition
51 | O=C(Nc1ccc(S(=O)(=O)Nc2ccccn2)cc1)c1ccccc1 | – | 16.3% (inactive)
52 | O=C(Nc1ccc(Br)cc1)c1cc(S(=O)(=O)Nc2ccccn2)ccc1Cl | – | 2.06% (inactive)
53 | CN(C(=O)CC1C(=O)NCCN1Cc1ccc(F)cc1Cl)C1CCCCC1 (stereo not given) | 11.7 µM (active) | –
54 | Cc1ccc(-c2cc(C(=O)NCc3cn(C)nc3C)c3cc(Br)ccc3n2)cc1 | 2.94 µM (active) | –
55 | COc1ccccc1N(CC(=O)NC1CCCC1)C(=O)C1(C)CC(=O)N=C2C=CC(C)=CN21 (stereo not given) | – | 5.48% (inactive)
56 | Cc1cn([C@H]2CC(F)[C@@H](CO)O2)c(=O)[nH]c1=O (stereo not given in full) | – | 0.676% (inactive)
57 | CC(CCN1CCN=C1N(C)C)c1ccccc1 (stereo not given) | – | -8.95% (inactive)
58 | CCN(CC)CCn1cnc2c1c(=O)[nH]c(=O)n2Cc1ccccc1 | – | 11.6% (inactive)
59 | O=C(O)CCn1c(Cc2ccccc2)nc2ccccc21 | – | -1.94% (inactive)
60 | Cc1ccc(-c2c[n+](CC(=O)Nc3ccccc3)c3n2CCC3)cc1 | 7.38 µM (active) | –
61 | COc1ccc(CCC(C)N2CCc3ccccc3C2)cc1 (stereo not given) | – | 19.6% (inactive)
62 | O=C(NNc1ccccc1Cl)C(O)(c1cccc(C(F)(F)F)c1)c1cccc(C(F)(F)F)c1 | 3.29 µM (active) | –
63 | O=C(c1ccc(OC2CCN(Cc3ccccn3)CC2)cc1)N1CCCCCC1 | – | -17.7% (inactive)
64 | Cc1ccc(N(C(=O)c2sc(C)nc2C)C(C(=O)NC(C)(C)C)c2ccncc2)cc1 (stereo not given) | – | -12.3% (inactive)
65 | COc1ccc(/C=C(/NC(=O)c2ccccc2)C(=O)Nc2cccc(C(=O)O)c2)cc1 | – | 2.11% (inactive)
66 | COC(c1ccccc1)(c1ccccc1)C(Oc1nc(C)cc(C)n1)C(=O)O (stereo not given) | inactive and 11.7 µM (active) | –
67 | Cc1nc(COc2cc3oc(=O)cc(C)c3cc2Cl)cs1 | – | 56.1% (inactive)
68 | CCOC(=O)N1CCN(S(=O)(=O)c2ccc(Br)cc2)CC1 | – | 37.3% (inactive)
69 | CCc1nc(Nc2ccc3nccnc3c2)c2oc3ccccc3c2n1 | 1.04 µM (active) | –
70 | O=C(C1CC1)N1N=C(c2ccc(Br)cc2)CC1(O)C(F)(F)F (stereo not given) | – | -12.6% [at 0.00184 µM] (inactive)
71 | CCOC(=O)CSc1nnc(NC(=O)C2CC(=O)N(c3ccc(F)cc3)C2)s1 (stereo not given) | – | -26.5% (inactive)
72 | C[N+](C)(C)CCNC(=O)c1cc[n+](Cc2ccccc2)c(/C=N/O)c1 | – | -1.42% (inactive)
73 | COc1ccccc1OCCCC(=O)Nc1ccc2c(c1)OCCO2 | – | 15% (inactive)
74 | Cc1ccc(S(=O)(=O)N2CCN(C)CC2)cc1 | – | 0% (inactive)
75 | Cc1ccc(CNC(=O)c2c(-c3ccccc3)noc2C)cc1 | – | 2.95% [at 0.00184 µM] (inactive)

Row | SMILES | Potency | activity change, negative = inhibition
76 | O=C(CN(C(=O)c1csnn1)c1ccc(Br)cc1)NC1CCCC1 | – | 18.7% (inactive)
77 | CN(C)CCN(Cc1ccccc1)S(=O)(=O)c1csc(C(N)=O)c1 | – | 34.9% (inactive)
78 | O=C(OCC(=O)N1CCCC1)c1ccc(Cl)nc1 | – | 2.9% (inactive)
79 | COc1ccc(NC(=O)NCc2ccc3c(c2)OCO3)c(OC)c1 | – | 1.8% (inactive)
80 | COc1ccc2oc(C(=O)OCC(=O)N(CC(C)C)c3c(N)n(Cc4ccccc4)c(=O)[nH]c3=O)c(C)c2c1 | – | -15.5% (inactive)
81 | O=C(C[n+]1cc(-c2ccc(Cl)c(Cl)c2)n2c1CCC2)c1cccs1 | 2.08 µM (active) | –
82 | N[C@@H](Cc1ccccc1)C(=O)N1CCOCC1 | – | 23.4% (inactive)
83 | Cc1csc(NC(=O)CSc2nnc(-c3cccnc3)o2)n1 | – | 6.46% (inactive)
84 | COc1ccc(OCc2cc(C(=O)NCC3(C)COC3)no2)c(Cl)c1 | – | 36.9% (inactive)
85 | CCOc1cccc(-c2nnc(SCC(=O)NC3CC3)n2C)c1 | – | -5.31% (inactive)
86 | COc1cccc(CN(C)CC(O)COC(c2ccccc2)c2ccccc2C)c1 (stereo not given) | 8.28 µM (active) | –
87 | COc1ccc(C(=O)Nc2ccc(NC(=O)C(C)C)nc2)cc1 | – | 7.77% (inactive)
88 | O=C(O)c1ccc2c(=O)n3c(nc2c1)/C(=C/c1ccc(OC(F)F)cc1OC(F)F)CC3 | – | -15.1% (inactive)
89 | COc1ccc(Cc2cc(-c3ccc(F)cc3)n[nH]c2=O)cc1 | – | 5% (inactive)
90 | O=[N+]([O-])c1ccccc1S(=O)(=O)Nc1cccc2cccnc12 | 2.33 µM (active) | –
91 | COc1cccc(N(Cc2nnc3n2CCCCC3)C(=O)Nc2ccccc2F)c1 | – | 6.97% (inactive)
92 | CC(C)c1ccc(NC(=O)[C@@H](NC(=O)N2CC(=O)Nc3ccccc32)C(C)C)cc1 | – | -25.1% (inactive)
93 | Cc1ccc(S(=O)(=O)CCC(=O)OCC(=O)N(C)C2CCS(=O)(=O)C2)cc1 (stereo not given) | – | -27.9% (inactive)
94 | Cc1ccccc1N1CCN(C2CCCN(C(=O)c3ocnc3C)C2)CC1 (stereo not given) | – | -4.29% (inactive)
95 | COc1ccc2ccn(C)c2c1 | – | 3.12% (inactive)
96 | CC(C)(C)c1ccc(S(=O)(=O)N2CCN(C(=O)c3ccc4c(c3)C(=O)N(Cc3ccncc3)C4=O)CC2)cc1 | – | -2.86% (inactive)
97 | O=C(Nc1ccc(NC(=O)c2ccco2)c(Cl)c1)c1cccc([N+](=O)[O-])c1 | 10.4 µM (active) | –
98 | CC(C)c1ccc(S(=O)(=O)NC2CCCC2)cc1 | – | 21.3% (inactive)
99 | O=C1NC(c2cccc(Cl)c2)Nc2ccccc21 (stereo not given) | – | 34.8% (inactive)
100 | COC(=O)c1cc(S(=O)(=O)Nc2ccc(C)c(F)c2)c[nH]1 | – | -8.22% (inactive)
